Among all 16,000 compounds or so, about 5,700 (36%) were called active. About 24% were inconclusive and are not listed. The call rests on the fitted dose curve; in most records, active means well fitted curve in the direction sought with a large enough effect; inconclusive means small, poorly fitted or top-dose-only effect, or effect the other way; inactive means no such curve, though single readings can be large or run the other way. The list shows a part of the results.
On the % scale 0 is the no-effect control and ±100 the full control effect.

This assay deals with Cytochrome P450 1A2 (Homo sapiens) (UniProt P05177). Put plainly: Cytochrome panel assay with activity outcomes. Conditions: recombinant CYP, pro-luciferin dealkylation, luminescence, p450-cyp1a2; series mostly up to 57.1 µM; activity, negative = inhibition: at the top concentration.
Sequence of Cytochrome P450 1A2 (Homo sapiens) (P05177 whole entry, looked up): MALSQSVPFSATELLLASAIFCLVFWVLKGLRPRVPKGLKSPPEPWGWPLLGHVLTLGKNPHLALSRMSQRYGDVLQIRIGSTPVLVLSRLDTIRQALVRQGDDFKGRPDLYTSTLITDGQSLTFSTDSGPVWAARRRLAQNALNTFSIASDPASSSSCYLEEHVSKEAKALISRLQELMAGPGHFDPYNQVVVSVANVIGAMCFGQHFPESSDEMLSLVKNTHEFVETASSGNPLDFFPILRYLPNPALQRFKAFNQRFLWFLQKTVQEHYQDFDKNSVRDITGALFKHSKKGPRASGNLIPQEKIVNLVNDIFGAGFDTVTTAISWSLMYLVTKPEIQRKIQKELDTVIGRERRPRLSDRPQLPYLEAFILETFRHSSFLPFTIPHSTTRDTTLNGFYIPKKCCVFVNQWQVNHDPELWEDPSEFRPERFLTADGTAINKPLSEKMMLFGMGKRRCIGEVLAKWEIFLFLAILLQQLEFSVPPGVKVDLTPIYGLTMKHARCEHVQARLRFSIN
For `CC(CC(=O)O)(CC(=O)O)c1ccccc1`, the activity, negative = inhibition is -0.666% [at 11.4 µM] (inactive).
`CC1=C(C)/C(=N\OC(=O)/C=C/c2ccccc2)C=CC1=O`: the AC50 is 14100 nM (active).
Regarding `CSc1ccccc1N1CCN(C(=O)Nc2ccc3c(c2)NC(=O)CO3)CC1`, the “activity, negative = inhibition” value is -15.6% (inactive).
For the molecule `O=C(O)CCSC1=NCCN1`, the activity, negative = inhibition is -7.93% [at 11.4 µM] (inactive).
In the case of `CCOC(=O)c1c(C)oc2c1c(C=NC1CCS(=O)(=O)C1)c(O)c1ccccc12` (stereo unspecified), the AC50 is 1260 nM (active).
The same measure, in the same setting: for `CCOC(=O)c1c(C)oc2c1cc(O)c1ccccc12` the value was 63.1 nM (active); for `CCCCCOC(=O)c1c(N)n(CCOC)c2nc3ccccc3nc12`, 1000 nM (active); for `C=C(C)C1Cc2nc(N)nc(C)c2C1` (stereo unspecified), 3160 nM (active).
Consider `O=C(N/N=C\c1cccc(O)c1)c1ccncc1`, for which the activity, negative = inhibition was -15.7% [at 11.4 µM] (inactive).
Same read-out and setting: for `O=C(CN1C(=O)NC2(CCCCCC2)C1=O)N1CCN(S(=O)(=O)c2ccc(Cl)cc2)CC1` the value was -8.91% (inactive); for `C/C(O)=C\c1nc2ccccc2oc1=O`, -19.9% (inactive).
In the case of `Cc1ccc(C2CC2C(=O)NN)cc1` (stereo unspecified), the AC50 is 316 nM (active).
As for `CC(=O)OC[C@@H]1O[C@H](C/C=N\O[C@@H](C)CN2CCCCc3nc(C)c(C)cc32)C=C[C@@H]1OC(C)=O`, the activity, negative = inhibition was -2.17% [at 11.4 µM] (inactive).
Still for that read-out and setting: for `COc1ccc(N2C(N)=NC(N)=NC2(C)C)cc1` the value was 10.4% (inactive).
Turning to `COc1ccc(NC(=O)CSc2nnc(CNC(=O)c3ccco3)n2-c2ccccc2OC)cc1`, the “activity, negative = inhibition” value is -12.4% (inactive).
Regarding `CO[C@@H]1COC(=O)[C@H](COCc2ccccc2)NC(=O)C/C=C\[C@@H](C)[C@H](OC)COC(=O)[C@H](COCc2ccccc2)NC(=O)C/C=C\[C@H]1C`, the activity, negative = inhibition is -19.7% [at 11.4 µM] (inactive).
With `COc1ccc2nc(SCC(=O)Nc3ccc4c(c3)OCCO4)[nH]c2c1`, the half-maximal activity concentration (AC50) was 5620 nM (active).
Same read-out and setting: for `CCOC(=O)NC(=O)CSc1nc2ccc(OCC)cc2[nH]1` the value was 2510 nM (active); for `Cc1ccc2nc(SCC(=O)c3ccc4c(c3)OCO4)[nH]c2c1`, 1000 nM (active).
On the same count and under the same terms, the figure for `Cc1ccc2nc(SCC(=O)Nc3nnc(SCC(N)=O)s3)[nH]c2c1` is 14100 nM (active).
With `O=C(O)[C@@H](O)c1ccc(F)cc1`, the activity, negative = inhibition is -12.3% [at 11.4 µM] (inactive).
Same read-out and setting: for `C[C@@H]1O[C@H]2C3=C(C(=O)[C@H]4O[C@@H]4[C@H]3O)[C@@H]1[C@@H]1[C@@H](C)OC=C3[C@H](O)[C@H]4O[C@@H]4/C(=N\OCc4ccccc4)[C@]312` the value was -0.558% [at 11.4 µM] (inactive).
In the case of `COc1ccc2nc(SCC(=O)c3ccco3)[nH]c2c1`, the AC50 was 7080 nM (active).
The same measure, in the same setting: the figure for `O=C(N/N=C\c1ccc2c(c1)CCC2)c1ccccc1O` is 2000 nM (active).
With `CCN(CC)c1nc2ccccc2[nH]1`, the AC50 was 15800 nM (active).
Regarding `CC1(C)CC(=O)c2cn3ncnc3nc2C1`, the “activity, negative = inhibition” value is -18.9% (inactive).

The term AC50 denotes the concentration at which the activity in the assay is half-maximal.

For the origin of these results see PubChem BioAssay AID1851 (National Center for Advancing Translational Sciences (NCATS), 2009).
